Screening results deposited in PubChem BioAssay by National Center for Advancing Translational Sciences (NCATS).
D2 PAM-1: D2 dopamine receptor (human) potentiation. AID 485347. hit rate 0.34% among 340,000. potentiation, % at 10 µM. HEK293 T-REx D2, calcium flux, EC20 dopamine potentiation;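 active means potentiation over 3 SD above the plate norm, cut at about 30% in these data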; further: 0% is about no effect
Target sequence (P14416 whole entry, looked up): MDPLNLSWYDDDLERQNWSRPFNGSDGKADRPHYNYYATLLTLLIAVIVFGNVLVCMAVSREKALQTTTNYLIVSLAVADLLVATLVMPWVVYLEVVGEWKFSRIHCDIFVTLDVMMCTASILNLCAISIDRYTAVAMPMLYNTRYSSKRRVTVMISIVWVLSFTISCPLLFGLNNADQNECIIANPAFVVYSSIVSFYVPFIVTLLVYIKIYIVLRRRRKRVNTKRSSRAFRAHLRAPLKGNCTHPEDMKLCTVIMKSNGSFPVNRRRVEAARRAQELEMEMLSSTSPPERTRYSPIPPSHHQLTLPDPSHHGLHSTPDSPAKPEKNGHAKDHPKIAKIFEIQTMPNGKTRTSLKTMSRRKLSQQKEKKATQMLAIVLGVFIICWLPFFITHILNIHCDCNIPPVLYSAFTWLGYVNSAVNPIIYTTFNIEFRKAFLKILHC
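Using a no-wash calcium dye in inducible, force-coupled HEK293 Trex cells expressing D2, we tracked fluorescence each second for 180 s after compound, then for 180 s after EC20 dopamine to detect augmented signalling.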
D2 PAM-2: potentiates the human D2 dopamine receptor allosterically; hit rate 0.23% among 360,000; potentiation, % (no concentration beside the values); P14416; DiscoveRx D2 beta-arrestin cells, luminescence, 90 min; 100% = 57 uM dopamine signal; in the data active means potentiation above about 50%
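D2 cells co-treated with compound plus 50 nM dopamine (EC20) for 90 min at 37 deg C to detect potentiation. Beta-arrestin recruitment was read as enzyme-fragment luminescence after 1 h at ambient temperature. Full response was set by 57 uM dopamine.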
D2 ag-1: human D2 receptor agonism in beta-arrestin assay | P14416 | activation, % (test concentration not listed) | hit rate 0.084% among 360,000 | DiscoveRx PathHunter D2 beta-arrestin, luminescence, 90 min; 100% = 57 uM dopamine signal; in the data active means activation above about 40%
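DiscoveRx PathHunter D2 beta-arrestin cells (2,100/well) attached overnight, then compound-stimulated 90 min at 37 C in HBSS/10 mM HEPES/0.1% Tween-20 buffer; beta-galactosidase complementation read by luminescence after 1 h at ambient temperature. Dopamine 57 uM final (EC100) as control.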
D2 ag-2: D2 dopamine receptor (human) agonism. P14416. HEK293 T-REx D2 cells, calcium flux agonist mode. activation, % at 2 µM. hit rate 0.53% among 340,000;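 active means activation over 3 SD above normal in the single-dose calcium agonist read, cut at about 30% in these data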; further: 0% is about no effect
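Tetracycline-induced HEK293 T-REx cells with force-coupled D2 receptor, plated overnight at 30 C, loaded with no-wash calcium dye. After a 10 s baseline, compound was pin-added and calcium flux read kinetically for 180 s; calcium rises flagged agonists.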
D2 antag: D2 dopamine receptor (human) antagonism | P14416 | HEK293 TREx D2 cells, calcium flux, dopamine EC80 | inhibition, % at 10 µM | hit rate 2% among 340,000; in the data active means inhibition above about 30%; inactive means below that, where a call was filed; further: 0% is about no effect
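Calcium flux kinetic readout in an inducible HEK293 TREx D2 line plated overnight at 30 C. After 180 s compound exposure, an EC80 dopamine challenge follows with another 180 s kinetic read to detect antagonism.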
* marks the source's active call; other numbers are inactive results; ? = inconclusive; · = no result shown; ! = not confirmed by another sample. A selection: hits, their analogues and other compounds. The true share with any hit is near 2.4%.

SMILES | D2 PAM-1 | D2 PAM-2 | D2 ag-1 | D2 ag-2 | D2 antag
Clc1ccc(SCCCN2CCCCC2)cc1 | -26 | -21 | -3 | -1 | 38*
Cc1c(C)c2ccc(OCC(=O)Nc3ccccn3)cc2oc1=O | 10 | -4 | -3 | 0 | 36*
CCCc1[nH]nc2c1C1(CCN(C(=O)OCc3ccccc3)CC1)C(C#N)=C(N)O2 | 4 | 12 | 2 | 1 | 8
CC(C(=O)Nc1cc(Cl)cc(Cl)c1)N1CCCC1 (centres undefined) | -30 | -12 | -1 | 2 | 89*
CC1=C(CC(=O)c2ccc(Cl)cc2)C(=O)c2ccccc2C1=O | · | 55* | 9 | · | ·
O=C(CNC(=O)c1ccco1)NCC(=O)OCC(=O)c1ccc(Cl)c([N+](=O)[O-])c1 | 38* | -31 | -28 | 0 | 5
CCOC(=O)c1cc(S(=O)(=O)N2CCN(c3cc(Cl)ccc3C)CC2)[nH]n1 | 10 | · | · | -2 | ·
COc1cc(C(C(=O)NC2CCCC2)N(C(=O)c2snc(C(N)=O)c2N)C2CCCC2)cc(OC)c1OC (centres undefined) | -1 | 5 | 6 | -1 | 32*
O=C(NC1CCCC1)C(c1ccncc1)N(Cc1cccs1)C(=O)c1csnn1 (centres undefined) | 3 | -12 | -2 | -1 | 36*
CCOCCCNC(=O)c1ccc2c(c1)N(CC)C(=O)c1ccccc1S2=O (centres undefined) | -28 | -31 | -7 | 1 | 17
COc1cc(OC)cc(C(=O)N[C@H](C(=O)OCn2nnc3ccccc3c2=O)C(C)C)c1 | 31* | -7 | -4 | -1 | -12
CCc1cc2c(cc3c(=O)n(CC(=O)N4CCCCC4)nc(CC)n32)s1 | -1 | · | · | 0 | ·
CC(=O)N(c1ccc2oc(=O)sc2c1)S(=O)(=O)c1ccccc1 | 4 | ? | 2 | -1 | 0
CC(C)Oc1ccc(CCC(=O)N/N=C/c2ccc3c(c2)OCO3)cc1 | -2 | -3 | 2 | 1 | -11
Cc1cccc(-c2nc(CCNC(=O)c3ccccc3Br)cs2)c1 | 1 | · | · | 2 | ·
Cc1ccc(CNC(=O)c2nnn(-c3cccc(C)c3)c2N)cc1 | · | -7 | -2 | · | ·
Cc1ccc(C(=O)N/N=C\c2ccc(-c3ccc([N+](=O)[O-])cc3)o2)cn1 | 7 | 0 | 1 | 0 | 4
CCNC(=S)NC1CC2CCCC(C1)N2Cc1ccc(C)cc1 (centres undefined) | -20 | -76 | -3 | 1 | 82*
Cc1ccc2c(Sc3ccc(Cl)cc3)c(C(=O)NCCC(C)C)[nH]c2c1 | 1 | · | · | -1 | ·
CC(=O)NC(CC(=O)OCc1ccc([N+](=O)[O-])cc1)c1ccccc1 (centres undefined) | 37* | -7 | -3 | -1 | -4
CCCc1ccc(S(=O)(=O)N2CCC(Oc3ccc(-n4cnnn4)cc3)CC2)cc1 | 11 | · | · | 0 | ·
O=C(CN1CCCCCC1)Nc1ccc(Br)cc1 | -23 | -19 | 7 | 2 | 77*
COc1ccc2c(c1)-c1nc(/N=C/c3ccc(O)cc3)sc1CC2 | -6 | -15 | 3 | -1 | 45*
CS(=O)(=O)N(CC(N)=O)c1cccc(Br)c1 | 48* | ? | 1 | 1 | -4
Cc1[nH]c(=O)[nH]c(=O)c1S(=O)(=O)Nc1ccc(Oc2ccccc2)cc1 | 6 | 3 | -2 | 0 | -8
SMILES | D2 PAM-1 | D2 PAM-2 | D2 ag-1 | D2 ag-2 | D2 antag
Cc1ccccc1CC(=O)N1CCCc2ccccc21 | 2 | -1 | -4 | 0 | -1
CCc1ccccc1NC(=O)CN1CCN(C(=O)CN2C(=O)NC3(CCCCC3C)C2=O)CC1 (centres undefined) | -7 | 2 | -2 | -1 | -6
Cn1c(CN2CCCCC2)nc2cc(NC(=O)c3ccc(Cl)cc3)ccc21 | 10 | -3 | 6 | 33*! | 31*
COCCn1c(SCC(=O)Nc2cccnc2Cl)nc2ccccc21 | · | -2 | -2 | · | ·
CC(C)C(=O)c1cc2c(cc1NC(=O)c1ccccc1F)OCCO2 | 2 | · | · | 0 | ·
O=c1[nH]c(/C=C/c2cccc3ccccc23)nc2ccccc12 | 0 | -13 | -4 | -1 | 3
